Screening data as filed in PubChem BioAssay.
Sampled rows, rich in hits. Any-hit rate of the full collection: about 2.3%.
M1 ag: human M1 muscarinic receptor agonists, primary screen, Fluo-8 calcium fluorescence, CHO-K1 cells, HTS | Muscarinic acetylcholine receptor M1 (Homo sapiens), P11229 | CHO-K1 hM1, agonist mode; 0% DMSO, 100% acetylcholine EC100 | activation, % at 3 µM | 360,000 tested, 0.33% active;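 active = activation above the run's mean compound activation plus 3 SD, cut at about 16% in these data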;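 also: peak over basal fluorescence ratio within a 140 s kinetic read after compound addition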
Target sequence (P11229 whole entry, looked up): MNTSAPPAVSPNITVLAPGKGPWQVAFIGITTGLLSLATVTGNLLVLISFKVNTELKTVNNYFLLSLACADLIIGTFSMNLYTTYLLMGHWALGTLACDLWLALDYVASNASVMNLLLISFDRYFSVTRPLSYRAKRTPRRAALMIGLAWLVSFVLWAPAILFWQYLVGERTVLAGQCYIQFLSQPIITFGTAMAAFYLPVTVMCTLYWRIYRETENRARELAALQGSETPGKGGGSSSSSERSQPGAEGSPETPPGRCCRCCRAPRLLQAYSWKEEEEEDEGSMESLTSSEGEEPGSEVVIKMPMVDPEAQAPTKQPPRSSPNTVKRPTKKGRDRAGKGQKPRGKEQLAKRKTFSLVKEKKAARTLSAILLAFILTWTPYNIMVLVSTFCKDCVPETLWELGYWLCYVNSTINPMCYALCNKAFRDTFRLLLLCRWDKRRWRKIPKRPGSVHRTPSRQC
M1 ag parental: counter-screen for M1 agonists: effect in parental CHO-K1 cells. 360,000 tested, 0.48% active. activation, % at 3 µM. AID 602248, 2012. Fluo-8 calcium fluorescence; scaled to maximal ATP response, vehicle zero; in the data active = activation above about 15%;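 also: untransfected CHO-K1 host cells lacking M1 receptor as counterscreen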
CHO-K1 Ca antag: nonselective inhibitor or artifact in parental CHO-K1 cells | AID 602250 | 360,000 tested, 0.6% active | inhibition, % at 3 µM | ATP-induced calcium, Fluo-8 fluorescence;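 active = inhibition above a per-plate cutoff, the plate's mean sample inhibition plus 3 SD, cut at about 24% in these data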;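 also: 0% = DMSO plus EC80 ATP and 100% = DMSO alone without ATP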
CHRM1 PAM: human M1 muscarinic receptor positive allosteric modulators, primary screen, CHO-K1 cells, Fluo-8 calcium fluorescence, 1536-well; Muscarinic acetylcholine receptor M1 (Homo sapiens), P11229; CHO-K1 hM1, ACh EC20; 0% = ACh EC20, 100% = maximal ACh; activation, % at 3 µM; 360,000 tested, 0.088% active; AID 588819, 2011; in the data active = activation above about 19%, passing the limit was not always enough
M1 antag: human M1 muscarinic receptor antagonists, primary screen, CHO-K1 cells, Fluo-8 calcium fluorescence, 1536-well. Muscarinic acetylcholine receptor M1 (Homo sapiens), P11229. CHO-K1 hM1, ACh EC80 antagonist. inhibition, % at 3 µM. 360,000 tested, 1.3% active;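 active = percent inhibition above its own plate's cutoff, namely the mean of that plate's compound wells plus 3 SD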;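 also: peak over basal fluorescence ratio during 140 s after agonist addition; 0% = ACh EC80 plus DMSO and 100% = DMSO alone without agonist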
CHO-K1 Ca PAM: nonselective calcium activators in parental CHO-K1 cells, primary screen, counter-screen for M1 PAM project, cell-based, Fluo-8 calcium fluorescence, full deck, 1536-well; ATP EC20; 0% at ATP EC20, 100% at ATP max; activation, % at 3 µM; 360,000 tested, 0.02% active; AID 602247, 2012;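 active = activation above the run cutoff, the mean activation of all test compounds plus 3 SD, cut at about 40% in these data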;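 also: peak over basal fluorescence ratio in a 140 s read after ATP addition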
* hit, by the source's call.

SMILES	M1 ag	M1 ag parental	CHO-K1 Ca antag	CHRM1 PAM	M1 antag	CHO-K1 Ca PAM
CNc1ccc(C(=O)N2CCN(S(=O)(=O)c3ccc4c(c3)OCCCO4)CC2)cc1[N+](=O)[O-]	-5.8	1.6	-3.9	-0.3	-6.0	-4.2
Fc1ccc(-n2nnc(-c3cccnc3)n2)cc1	-0.8	0.7	-12.2	17.9	-23.5	17.2
CCOC(=O)C1(Cc2ccc(Cl)cc2)CCN(C(C)Cc2ccc(O)c(OC)c2)CC1 (stereo not drawn)	-4.7	9.1	18.9	-17.2	39.4*	0.1
Cc1ccccc1NC(=O)C[n+]1cc(-c2ccccc2)n2c1CCC2	-2.4	5.0	15.9	-16.8	50.3*	-20.9
CC1CCCC(NC(=O)c2cccc(S(=O)(=O)N3CCOCC3)c2)C1C (stereo not drawn)	5.2	0.2	7.2	13.3	-12.8	-10.7
CCc1ccc(Cn2nnc(C(=O)Nc3ccc(OC)cc3OC)c2N)cc1	24.8*	3.7	-11.6	9.4	-8.2	31.3
O=C(NCC(=O)N1CCN(C/C=C/c2ccccc2)CC1)c1ccc(Br)cc1	18.1*	2.1	-19.8	-14.6	33.0*	7.4
CCN=C1SC(CC(=O)Nc2ccc(N3CCOCC3)cc2)C(=O)N1CC (stereo not drawn)	-1.3	3.8	2.1	-2.2	8.4	0.4
CCCOc1c(Br)cc(C(=O)OCC(=O)NC(=O)c2cccn2C)cc1OC	-4.1	0.4	-13.7	4.7	-3.7	12.2
CN(C)C(CNC(=O)c1ccc(Br)cc1)c1ccco1 (stereo not drawn)	-9.8	0.5	-15.5	-3.4	-0.5	0.4
CCCCCCSc1ccc([C@H]2N[C@@](C)(C(=O)OC)[C@H]3C(=O)N(C)C(=O)[C@@H]23)cc1	-4.8	2.2	6.4	-18.0	36.4*	-16.4
COc1ccc2cc(C#N)c(SCC(=O)NNC(=O)Cc3ccccc3)nc2c1	-4.6	0.2	-2.4	1.3	-1.4	15.2
COc1ccc(N(C)S(=O)(=O)c2cccc(C(=O)OCC(=O)c3c(N)n(C)c(=O)n(C)c3=O)c2)cc1	6.4	20.6*	8.1	-22.7	41.8*	-15.6
c1cc2c(cc1Nc1nc(-c3ccc4c(c3)OCO4)cs1)OCCO2	-0.1	0.4	26.4*	7.5	-2.9	-0.7
COc1ccccc1CNc1ncc(-c2ccc(F)cc2)n1C	-10.7	0.1	9.4	-25.5	44.5*	-24.6
NC(=O)c1ccsc1NC(=O)COC(=O)/C=C/c1ccccc1	1.4	14.8	27.5*	-23.0	50.1*	-18.3
COc1ccc(NC(=O)N(C)C[C@H]2Oc3c(NC(=O)Nc4ccc5c(c4)OCO5)cccc3C(=O)N([C@H](C)CO)C[C@@H]2C)cc1	-2.0	3.1	4.1	-10.3	21.7	-13.8
CCC(C)NC(=S)NNC(=O)c1ccncc1 (stereo not drawn)	0.5	-0.6	26.5*	20.5	-9.8	-13.5
Cc1ccc(-c2nc(Nc3cccc(C)c3)sc2CC(=O)O)cc1	0.2	1.1	26.3*	4.6	0.4	-10.7
C=CCSc1nc2sc(C)c(C)c2c(=O)[nH]1	-9.7	-0.5	2.3	-20.4	39.1*	-0.8
Cc1ccc(C(=O)Nc2ccc3c(c2)nc(CCNC(=O)c2ccco2)n3C)cc1	-7.1	1.5	-4.5	-4.4	1.2	6.6
CN(C)C(C)(C)C#CC(O)(c1ccccc1)c1ccccc1	-5.9	0.3	-9.2	-23.6	100.1*	2.6
Cc1ccc(S(=O)(=O)NC(C)C(=O)OCC(=O)N(C)c2ccccc2)cc1 (stereo not drawn)	-1.4	8.7	-11.4	1.2	-0.1	-4.9
CN(C)CCCN(C(=O)c1ccco1)c1nc2ccc(F)cc2s1	17.5*	0.1	11.0	-5.3	18.1	14.5
O=C1CC(=C(c2ccccc2)c2ccccc2)C(=O)N1CCCN1CCN(c2cccc(Cl)c2)CC1	-4.9	0.2	-18.8	-20.4	38.5*	21.5
SMILES	M1 ag	M1 ag parental	CHO-K1 Ca antag	CHRM1 PAM	M1 antag	CHO-K1 Ca PAM
CC(=O)c1c(C)[nH]c(C(=O)CN2C(=O)NC(C)(c3ccc(C)cc3)C2=O)c1C (stereo not drawn)	26.5*	14.3	-10.1	4.4	9.1	29.1
C[C@@H]1CN([C@@H](C)CO)C(=O)CCCn2cc(nn2)CO[C@H]1CN(C)S(=O)(=O)c1ccc(-c2ccccc2)cc1	-5.5	0.1	-9.7	1.8	-4.6	21.2
COc1ccc(C(=O)COC(=O)c2nc3nccc(C)n3n2)cc1F	-4.1	0.9	-12.4	-1.1	-0.8	4.8
CCOc1ccc(NS(=O)(=O)c2cc3c(cc2C)N(C)CCO3)cc1	-0.7	7.3	13.4	-15.9	23.9	13.7
CN1CCC(n2[nH]c(-c3ccccc3)c(Cc3ccccc3)c2=O)CC1	-8.4	2.0	-11.9	-30.2	100.0*	8.6
O=C(NNc1ncnc2ccccc12)c1cccc(Cl)c1	0.9	1.3	-12.4	1.6	-4.5	12.2
N#C/C(=C/c1cccc(O)c1)C(=O)NCc1ccc(Cl)cc1	17.4*	2.8	-10.2	2.2	28.1*	11.2
O=C(COc1ccc(S(=O)(=O)N2CCOCC2)cc1Cl)NCc1ccc2c(c1)OCO2	1.3	4.9	-11.1	-0.5	3.1	10.6
Cc1ccc(Cc2c(-c3cccc(Cl)c3)nc3c(C)cc(Br)cn23)cc1	-3.7	0.7	-29.0	5.2	-41.5	36.7
CC1=CC(=O)C=C(C)C1=NOS(=O)(=O)c1ccccc1	11.1	11.4	-2.5	4.3	18.5*	20.2
O=C(CCN1C(=O)/C(=C\c2ccccc2)SC1=S)N1CCCCC1	1.1	15.1*	11.3	9.8	-6.0	10.6
Cc1c(Cl)cccc1NC(=O)[C@@H](NC(=O)c1ccccc1Cl)C(C)C	-7.7	-0.4	24.1*	1.8	1.2	-14.3
O=C(CCC1CCCN(Cc2cccc3c2OCO3)C1)NCc1ccc(F)c(F)c1 (stereo not drawn)	-14.2	-0.5	1.3	-32.2	42.1*	5.6
COCCNc1nc(NCc2ccccc2F)c2sccc2n1	-2.1	7.7	1.4	-5.5	0.2	11.0
Cc1nc2c(sc3nc(N4CCOCC4)c4c(c32)CC(C)(C)OC4)c(-c2ccc(Cl)cc2)c1C(=O)O	-1.5	0.6	-3.1	1.7	-1.7	-1.8
CCCCOc1ccc(C(O)(CCC)CCN2CCOCC2)cc1 (stereo not drawn)	-7.1	4.5	-1.2	-16.9	3.3	19.0
CCN1C(=O)[C@H]2[C@@H](c3ccc(Cl)cc3)N3C(=O)CN(CC4CC4)C(=O)[C@@]3(C)[C@H]2C1=O	-5.7	3.9	-5.3	5.7	0.5	12.9
COc1ccc(NC(=O)Nc2cccc3c2O[C@H](CN(C)C(=O)Nc2ccc4c(c2)OCO4)[C@@H](C)CN([C@H](C)CO)C3=O)cc1	-4.1	4.3	-4.5	-23.4	33.3*	-8.2
